HepG2 tox = counter-screen for TGF-b inhibitors: cytotoxicity in HepG2 cells; Potency, µM (series often up to 46.1 µM), usual class: cytotoxic; 410,000 tested, 0.76% active; HepG2 CAGA-GFP viability, ATP luminescence, 18 h
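CellTiter-Glo luminescence gave cytotoxicity after 18 hours at 37 degrees C. The cells were HepG2 CAGA-GFP in 1% FBS DMEM, stimulated with 500 pg/mL TGF-beta after compound addition. %Activity was normalised to no-cell wells (complete cell-killing) and DMSO (no toxicity), and curves were fitted and classified.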
ATXN2 expr inh = reduces ATXN2 reporter expression in HEK-293 cells | HEK-293 ATXN2-luciferase reporter, luminescence, 24 h | AID 1745845 | Potency, µM (top dose mostly 57 µM), usual class: inhibitors | 360,000 tested, 0.72% active; also: nearly all actives have a fitted effect of over 55% in size
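qHTS (up to 57 uM final) was run with 24 h compound exposure of reporter cells at 37 °C. Each well was multiplexed: SteadyGlo luminescence measured ATXN2-luciferase expression after a fluorogenic Gly-Phe-AFC viability readout (25 uM final).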
Giardia kill = kills Giardia lamblia; Giardia lamblia trophozoite viability; activity change, % at 7.66 µM, hits read low; 340,000 tested, 0.15% active; in the data active = activity change below about -80%; inconclusive = between about -30% and that limit;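 also: parasites exposed to compound for two days anaerobically before the ATP read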
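Luminescent ATP signal served as the viability read-out, measured 15-30 min after adding ATP detection reagent to trophozoites that had been incubated with compounds for 48 hrs at 37 deg C anaerobically at 100 cells/well.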
uPA generation = inhibitors of cell surface uPA generation. Potency, µM (doses to about 38.3 µM), most hits filed as inhibitors. cell surface uPA generation assay, qHTS. AID 540303. 330,000 tested, 0.31% active; active = well fitted inhibition curve with a large enough effect; inconclusive = small, poorly fitted or top-dose-only effect; inactive = no such curve, though single readings can be large or run the other way; tested in mouse RAW 264.7 cells; also: nearly all actives have a fitted effect of over 55% in size
TGFb SMAD3 inh = blocks TGF-b signaling | HepG2 CAGA-GFP TGF-b/SMAD3 reporter, GFP fluorescence, 18 h; TGF-beta stimulated, 500 pg/mL final | Potency, µM (titrated, usually from 46.1 µM), most hits filed as inhibitors | 410,000 tested, 1.2% active | AID 588855; also: nearly all actives have a fitted effect of over 65% in size
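Per well, imaged GFP fluorescence of HEPG2 CAGA-GFP cells gives the signal; cells get compound, then TGF-beta (500 pg/mL final), 18 h at 37 degrees C; %Activity versus -TGF-beta and +DMSO controls.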
ATXN viability = viability counter-screen for ATXN expression inhibitors; S2 cells (HEK-293 line with an ATXN2-luciferase reporter) viability, CellTiter-Fluor protease fluorescence, 24 h; 400,000 tested, 0.49% active; AID 651635; Potency, µM (doses to about 56.7 µM), actives largely listed as cytotoxic; also: nearly all actives have a fitted effect of over 40% in size
A number is an active result; . = inactive; ? = inconclusive; / = no result given; ! = a repeat was not active. Only some compounds are listed: those with a hit (about 2.6% of all), similar ones and a draw of the others. Unless noted, calls follow the shape of the dose curve; as a rule, active = well fitted curve in the direction sought with a large enough effect; inconclusive = small, poorly fitted or top-dose-only effect, or another doubt; inactive = no such curve, though single readings can be large; an effect the other way counts as inactive or inconclusive.

SMILES	HepG2 tox	ATXN2 expr inh	Giardia kill	uPA generation	TGFb SMAD3 inh	ATXN viability
CCC1CN(Cc2cn[nH]c2-c2ccccc2)Cc2cc(OC)ccc2O1 (stereo not given)	/	/	/	/	/	.
O=C(NCCc1nnc2n1CCN(Cc1ccc(F)cc1)CC2)c1ccc(F)cc1	/	/	/	/	/	.
Cc1ccc(CN2CCC(c3cc(-c4ccc(Cl)cc4)n[nH]3)CC2)cc1	14µM	20µM	.	.	16µM	?
Cc1nnc(NC(=O)c2ccc(S(=O)(=O)N(C)Cc3ccccc3)cc2)o1	.	.	?	.	.	?
Cc1cc(C(=O)Nn2c(C3CCCCC3)nc3ccccc3c2=O)ccc1[N+](=O)[O-]	.	/	.	.	20µM	?
COc1cccc(-c2nc3cc(SC)ccc3cc2CN(C(=O)c2sccc2C)C2CC2)c1	/	/	/	/	/	.
CCCN1CCC(=O)N(C(CSc2ccc(Br)cc2)Cc2ccccc2)CC1 (stereo not given)	.	/	.	/	.	/
CCOC(=O)C(C(C)=O)c1c(Br)c(O)c(O)c2c(C(=O)c3ccc(C)cc3)coc12 (stereo not given)	.	14.1µM	.	?	10µM	?
Cn1cc(-c2ccc3nnc(Sc4ccc5ncccc5c4)n3n2)cn1	/	.	/	/	/	/
Cc1c(C(=O)N2CCCCC2)sc2ncnc(NCCc3ccccn3)c12	/	/	/	/	/	.
CSc1ccc(/C=C/C(=O)NC(=O)c2ccccc2O)cc1	.	.	.	11.2µM	?	?
COc1ccc(N2CCN(CCCNC(=O)c3ccc4nc(Cc5ccccc5)oc4c3)CC2)cc1	.	16µM	/	/	.	10µM
CC(C)(C)c1cc(NCCCn2ccnc2)n2ncc(-c3ccc(Cl)cc3)c2n1	22µM	?	.	.	?	?
Cc1cc(C)c(S(=O)(=O)Nc2ccc3oc4c(c3c2)CCCC4)cc1C	.	.	/	/	?	.
O=C(Nc1ccccc1C(=O)N/N=C/c1ccc(O)cc1)c1ccccc1	.	/	.	7.1µM	.	.
Cn1c(-c2ccc(S(=O)(=O)N3CCCC3)cc2)csc1=Nc1ccc(Cl)c(Cl)c1	.	/	/	/	?	/
N#Cc1ccsc1NC(=O)c1cccc([N+](=O)[O-])c1	.	.	.	.	.	.
Cc1ccc(NC(=O)CN2C(=O)COc3ccc(S(=O)(=O)N4CCCC4)cc32)cc1C	.	.	.	.	.	?
O=C(CCCCn1c(=O)[nH]c2ccsc2c1=O)N1CCN(c2cccc(C(F)(F)F)c2)CC1	.	?	/	/	10µM	?
C=C1CCN(C(CC(C)C)C(=O)O)S(=O)(=O)c2ccccc21 (stereo not given)	.	/	.	/	.	/
CC(C)c1ccc(NC(=O)CSc2nc(=O)n(Cc3cccnc3)c3c2CCC3)cc1	.	.	/	/	11.2µM	.
COc1cc2c(cc1OC)CN(C(=O)c1ccc([N+](=O)[O-])o1)CC2	.	.	?	.	12.6µM	.
O=C(CSc1nc(=O)n(Cc2cccnc2)c2c1CCC2)Nc1cccc(Cl)c1	.	.	/	/	.	.
Cn1nc(-c2ccc(F)cc2)nc2c(=O)n(C)c(=O)nc1-2	0.891µM	/	-88.7	/	0.891µM	/
CCC(=O)NC(=S)Nc1cccc(Cl)c1N1CCCCC1	.	.	.	/	14.1µM	.
SMILES	HepG2 tox	ATXN2 expr inh	Giardia kill	uPA generation	TGFb SMAD3 inh	ATXN viability
CCCCCN1C(C(=O)c2ccccc2)=C(OC(=O)CC)c2ccccc2S1(=O)=O	11.2µM	.	/	/	?	?
Cc1cc(/C=C2\C=Cc3ccccc32)cc(C)c1[N+](=O)[O-]	.	/	/	/	.	/
COc1cccc(/C=C/C(=O)OCC(=O)N2c3ccccc3CC2C)c1OC (stereo not given)	.	.	.	.	?	.
CCOc1ccc(NC(C(=O)Nc2cccc(C(C)=O)c2)c2ccccc2)cc1 (stereo not given)	.	.	.	.	.	.
COc1ccc([C@H]2CC(=O)C=C(c3cc(C)ccc3OC)C2)cc1	.	.	.	10µM	.	?
COc1ccccc1NC(=O)CN1CCN(CC(=O)Nc2ccc(F)c(F)c2)CC1	.	.	/	/	6.31µM	.
COc1ccc(C2CC(c3cccc(Cl)c3)=NN2c2ccc(S(N)(=O)=O)cc2)cc1 (stereo not given)	.	?	.	?	?	/
CCOc1ccc(Nc2nc(Cc3nnc(SCC(=O)N(CC)CC)n3C)cs2)cc1	20µM	.	.	.	?	.
CC(NC(=O)C1CCOCC1)c1nnc2n1CCN(Cc1ccc(F)cc1)CC2 (stereo not given)	/	/	/	/	/	.
CN(C)Cc1csc(NC(=O)Nc2cccc(C(F)(F)F)c2)n1	.	.	/	/	.	.
[O-][N+]1=c2ccc(Nc3ccccc3)cc2=NC12CCCCC2	.	?	.	.	6.3µM	14µM
CCc1ccc(NC(=O)CN(c2ccc(Cl)cc2)S(=O)(=O)c2ccsc2C(=O)OC)cc1	.	.	/	/	7.08µM	.
Cc1cc(C)n(-c2cccc(C(=O)NCC3Cc4cccc(-c5cccnc5)c4O3)c2)n1 (stereo not given)	/	/	/	/	/	.
O=C(O)c1cccc(NC(CNS(=O)(=O)c2ccc(Cl)cc2)c2ccccc2)c1 (stereo not given)	.	.	.	.	.	.
O=C(NC1CC1)C1CCN(Cc2cnn(-c3ccccc3)c2-n2cccc2)CC1	22µM	/	.	.	.	/
O=C(N/N=C/c1ccccc1C(=O)O)c1ccc(COc2cccc3cccnc23)cc1	.	/	.	.	.	.
O=S1(=O)C2CC3C=CC2(CN1Cc1cccc(F)c1)O3 (stereo not given)	.	/	.	/	.	/
CC(C)(C)C1=CC(=O)C(=O)C(C(C)(C)C)=C1	.	/	.	.	16µM	13µM
CC(=O)Nc1ccc(-c2cn3cc(C)ccc3n2)cc1	.	.	?	4.47µM	.	.
CC(=O)c1ccc(F)c(-c2cc(C)cc3c2OC(CNC(=O)c2cccnc2)C3)c1 (stereo not given)	/	/	/	/	/	.
Cc1cc(N2CCN(C)CC2)nc2ccc(NC(=S)N3CCN(c4ccc(F)cc4)CC3)cc12	.	?	-85	.	.	?
COc1cc(/C=C2/CCC/C(=C\c3cc(O)c(OC)c(Cl)c3)C2=O)cc(Cl)c1O	12.6µM	?	.	.	?	/
C=C1C=C(C(F)F)n2ncc(C(=O)N3CCN(c4ccccc4)CC3)c2N1	.	/	/	/	.	/
Cc1ccc2c(c1)C(=O)C(=O)N2Cc1ccc(OC(C)C)cc1	.	?	/	/	10µM	?
C[C@]12c3[nH]c4ccc(Cl)cc4c3CCN1C(=O)[C@@H](CC(=O)NCC13CC4CC(CC(C4)C1)C3)C[C@@H]2C(=O)N1CCCCC1	.	?	.	.	.	?
CNC(=S)N/N=C/c1ccc(-c2cccc(C(=O)O)c2)o1	11.2µM	.	.	.	.	.
O=S(=O)(Nc1cccc(F)c1)c1ccc2[nH]c3c(c2c1)CCCCC3	.	.	/	/	?	28.2µM
Cc1oc2ccc(O)c(CN(C)Cc3ccccc3)c2c1C(=O)Nc1cccc(C(F)(F)F)c1	10µM	/	/	/	?	/
C=C(C)COc1ccc(-c2[nH]ncc2Oc2ccc(OC)cc2)c(O)c1	.	.	.	.	?	.
COc1cc(C=C2C(=O)C=CC2=O)ccc1O	/	12.6µM	/	/	/	/
